Screening results from PubChem.
In the library only some 9.2% were active in any assay of this set; here they are far more common.
NPC1 prom act – activators of NPC1 promoter | Huh7 NPC1 promoter luciferase reporter, 24 h | AID 485313 | 320,000 tested, 2.4% active | Potency, µM (top dose mostly 9.22 µM), inactives show top-dose activation, actives largely listed as activators; note: % of control where 0% means no effect; nearly all actives have a fitted effect of over 60% in size
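Luminescence from an NPC1 promoter-driven luciferase reporter in stably transfected Huh7 cells was measured after 24 h compound treatment at 37 °C, followed by 10 min ambient incubation with luciferase detection reagent.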
FLuc modulator – firefly luciferase modulation, counter-screen for miR-21 project; P08659; purified FLuc, Km substrates, luminescence inhibition; Potency, µM (doses to about 57.5 µM), inactives show at the highest dose activity change, negative = inhibition, usual class: inhibitors; 360,000 tested, 6.9% active; AID 588342;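 note: plate controls were vehicle for no effect and reference inhibitor for full effect; nearly all actives have a fitted effect of over 55% in size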
Target sequence (P08659 whole entry, looked up): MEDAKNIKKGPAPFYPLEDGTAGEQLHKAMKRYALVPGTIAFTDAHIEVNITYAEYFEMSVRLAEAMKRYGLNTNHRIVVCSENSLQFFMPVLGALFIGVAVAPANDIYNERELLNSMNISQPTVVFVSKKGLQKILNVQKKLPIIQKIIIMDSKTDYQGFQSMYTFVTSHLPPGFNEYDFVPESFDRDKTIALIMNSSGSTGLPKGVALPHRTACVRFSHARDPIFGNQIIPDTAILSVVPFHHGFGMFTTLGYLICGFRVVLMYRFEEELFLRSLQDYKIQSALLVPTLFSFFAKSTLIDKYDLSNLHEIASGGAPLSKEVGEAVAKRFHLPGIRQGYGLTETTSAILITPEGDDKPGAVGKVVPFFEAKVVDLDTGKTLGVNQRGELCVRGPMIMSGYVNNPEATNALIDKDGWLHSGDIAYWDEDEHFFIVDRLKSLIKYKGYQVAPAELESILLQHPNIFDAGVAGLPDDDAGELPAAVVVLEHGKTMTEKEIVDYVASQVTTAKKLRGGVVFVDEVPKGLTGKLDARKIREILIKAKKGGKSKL
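Purified P. pyralis luciferase (10nM final) with 10uM D-luciferin and 10uM ATP (Km levels) in 50mM Tris acetate pH 7.5, 10mM Mg acetate, 0.01% Tween-20, 0.05% BSA; qHTS 6-point titration, ~60 µM downward; luminescence read.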
Rab9 prom act – activators of Rab9 promoter; Huh7 Rab9 promoter-luciferase reporter, luminescence, 24 h; AID 485297; 320,000 tested, 2.8% active; Potency, µM (titrated, usually from 9.22 µM), without a hit: top-dose activation, negative = inhibition, usual class: activators; note: % of control where 0% means no effect; nearly all actives have a fitted effect of over 60% in size
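Steps: seed 1500 Huh7 Rab9-luc cells per well, rest 2 h at 37 °C; add compound in DMSO; incubate 24 h; add luciferase reagent, 10 min ambient; read luminescence.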
SMN2 splice up – increases expression of the SMN2 splice variant | 210,000 tested, 2.8% active | HEK293 SMN2-luciferase splicing reporter, luminescence, 30-36 h | Potency, µM (series often up to 46.1 µM), for the others: top-dose activity change, positive = activation, actives largely listed as activators | AID 1458; note: % of control where 0% means no effect; nearly all actives have a fitted effect of over 55% in size
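HEK293 cells carry an SMN2 […]–luciferase reporter in which exon 7 inclusion puts luciferase in frame. Cells were plated 10-12 h before compound addition, then incubated 30-36 h at 37C. ONE-Glo luminescence was read; sodium butyrate at 4.5 mM final served as control.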
ELG1 repair inh – ELG1-dependent DNA repair inhibition; HEK293T ELG1-luciferase reporter, luminescence, 16 h; DNA damage induced by 5-fluorouridine; Potency, µM (highest dose often 46.1 µM), for the others: at the top dose activity change, negative = inhibition, actives largely listed as inhibitors; AID 504467; 330,000 tested, 2.3% active; note: % is set by controls: 0 for no effect and ±100 for the full control effect; nearly all actives have a fitted effect of over 55% in size
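Step one: seed 2,000 cells per well. Step two: pin-transfer compound or DMSO alongside 5-fluorouridine. Step three: incubate 16 hr, 37 °C, 5% CO2. Step four: add ONE-Glo, wait 30 min, read luminescence.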
ELG1 genotoxic – genotoxicity induction in ELG1-luciferase HEK293T cells. HEK293T ELG1-luciferase reporter, luminescence, 16 h. 330,000 tested, 1.3% active. AID 504466. Potency, µM (doses to about 46 µM), for the others: at the top dose activity change, positive = activation, usual class: activators; note: % of control where 0% means no effect; nearly all actives have a fitted effect of over 60% in size
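16 hr compound incubation (37 °C, 5% CO2) of HEK293T cells carrying luciferase-tagged ELG1; luciferase then measured by ONE-Glo luminescence after 30 min at RT.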
* hit, by the source's call; ? = inconclusive; · = no result given; [ ] = another dose, or the depositor's remark. Calls come from the whole dose curve; as a rule, active = well fitted curve in the direction sought with a large enough effect; inconclusive = small, poorly fitted or top-dose-only effect, or another doubt; inactive = no such curve, though single readings can be large; an effect the other way counts as inactive or inconclusive. Potency is the fitted concentration of half-maximal effect.

SMILES	NPC1 prom act	FLuc modulator	Rab9 prom act	SMN2 splice up	ELG1 repair inh	ELG1 genotoxic
CS(=O)(=O)Nc1ccc(OCc2ccccc2)cc1	?	13.5µM*	?	?	?	14.6µM*
COc1ccc(/C=C/C(=O)NCCc2nc3ccccc3[nH]2)cc1	1.1%	?	9.8%	·	?	-1.0%
CC(C)(C)Nc1oc(-c2ccccc2)nc1-c1ccccc1	·	·	·	13.5%	·	·
C/C(=N\NC(=O)c1c(Br)cnn1C)c1ccc(NC(=O)c2ccc(F)cc2)cc1	11.7%	4.0%	1.6%	?	?	16.4µM*
N#C/C(=C\c1cn(CCOc2ccccc2F)c2ccccc12)C(=O)NCc1cccs1	-4.7%	1.4%	7.3%	-11.0%[1.84 µM]	14.2%	6.5%
COc1ccc(NC(=O)OC(C)C)cc1	2µM*	12µM*	2.24µM*	11.2µM*	?	?
CC(OC(=O)c1cc(O)c2ccccc2c1O)C(=O)Nc1ccc(C(N)=O)cc1 (stereo not given)	10.4%	8.49µM*	20.7%	·	14.5%	9.8%
Cc1ccc(C)n1-c1nccc(-c2cccs2)n1	-7.0%	2.8%	-7.2%	-22.0%	7.0%	-0.2%
COc1ccc(/C=C2\SC(=S)N(CCCC(=O)N3CCN(C)CC3)C2=O)cc1	-4.5%	15.1µM*	-11.0%	·	2.7%	1.0%
CCCC(=O)N1CCN(c2nc3ccc(F)cc3s2)CC1	·	10.7µM*	·	·	·	·
CCC(CC)NC(=O)c1cccc(NC(=O)C(C)C)c1	-1.4%	-0.3%	-1.3%	?	6.5%	-0.5%
COc1cccc(-c2nn(-c3ccccc3)cc2C(=O)OCC(=O)Nc2ncc(Cl)cc2Cl)c1	0.0%	?	-1.4%	·	20.6µM*	-1.3%
Cc1ccnc(NS(=O)(=O)c2ccc(NC(=O)CSc3nc(-c4ccccc4)cc(=O)[nH]3)cc2)n1	-1.4%	13.5µM*	-12.0%	-4.9%	7.1%	0.6%
CCCCCCNC(=O)CC(NS(=O)(=O)c1ccc(OC)cc1)C(C)C (stereo not given)	-1.8%	1.5%	-3.1%	-1.4%	-12.4%	-0.6%
O=C(Nc1ccc(Cl)cc1Cl)c1ccc(Br)o1	2.24µM*	13.5µM*	?	·	?	?
O=C(c1ccco1)N1CCN(C(=O)c2cc(-c3ccccc3)nc3ccccc23)CC1	10.2%	6.75µM*	3.6%	7.7%	?	0.1%
Cc1c(C(=O)NCc2ccc3c(c2)OCO3)oc2ccc(S(=O)(=O)N3CCC(C)CC3)cc12	-10.0%	2.2%	-12.3%	-49.0%	8.2µM*	-4.3%
Cc1nn(-c2ccccc2)c(C)c1/C=N/NC(=O)c1cccs1	?	8.49µM*	?	17.8µM*	?	?
O=C(Nc1ccc2oc(-c3ccccc3F)nc2c1)c1ncn[nH]1	0.355µM*	2.13µM*	0.501µM*	14.1µM*	?	?
O=C(NN1C(=O)/C(=C/c2cc([N+](=O)[O-])ccc2O)SC1=S)c1ccccc1O	-1.0%	?	7.8%	·	-0.4%	10.9%
Cc1ccccc1NC(=O)CCC(=O)N/N=C/c1cc([N+](=O)[O-])ccc1O	-0.7%	0.4%	-0.9%	-5.9%	?	4.1%
CN(Cc1ccccc1)c1ncnc2ccc(Br)cc12	-0.7%	0.1%	0.1%	?	18.4µM*	-15.1%
CCN1CCCC1CNCc1cccc(OC)c1OCc1ccc(F)cc1 (stereo not given)	-1.8%	-2.2%	0.2%	2.0%	-6.9%	1.3%
COc1ccc(-c2nn(-c3ccccc3)cc2C(=O)Nc2ccccc2OC)cc1	·	-0.3%	·	-10.4%	·	·
CCN(CC)C(=O)NC1CCCCCCC1	-0.1%	-0.7%	2.3%	0.3%	20.3%	2.6%
SMILES	NPC1 prom act	FLuc modulator	Rab9 prom act	SMN2 splice up	ELG1 repair inh	ELG1 genotoxic
Cc1cc(C(=O)NCCC2=CCCCC2)ccc1[N+](=O)[O-]	4.47µM*	12µM*	1.78µM*	·	?	?
Cc1ccc(-n2nnnc2SC(C)C(=O)NCC(=O)Nc2ccc(F)c(F)c2F)c(C)c1 (stereo not given)	0.0%	1.1%	-2.6%	-8.7%	18.4µM*	-5.7%
COc1ccc(N2CC(NC(=O)COc3ccc(F)cc3)CC2=O)cc1OC (stereo not given)	·	2.3%	·	·	·	·
O=C(c1cc(Sc2ccc(Cl)cc2)nc2ccccc12)N1CCN(c2ccccn2)CC1	-1.7%	-4.6%	-5.1%	-39.3%	?	-21.1%
COc1ccc(C(=O)NCCCOC(C)C)cc1OC1CCN(C(C)=O)CC1	23.6%	?	?	·	?	17.0%
Fc1ccc(-c2cn3cc(C(F)(F)F)cc(Cl)c3n2)cc1	?	1.69µM*	4.47µM*	12.6µM*	?	?
CC(=O)c1c(C)[nH]c(C(=O)OCC(=O)Nc2ccc(Cl)c(S(=O)(=O)N(C)C)c2)c1C	-3.6%	-1.9%	-24.0%	·	11.6µM*	-8.5%
Cc1ccc(NC(=O)NC2CCCCC2)cc1Cl	3.16µM*	?	?	12.6µM*	?	3.66µM*
CN(C)c1ccc(C(=N)c2ccc(N(C)C)cc2)cc1	·	·	·	13.0%	·	·
COc1ccc(S(=O)(=O)N2CCC(C(=O)N(C)Cc3ccc(C)o3)CC2)cc1OC	-5.5%	-0.6%	4.0%	·	16.4µM*	2.6%
CCCN1C(=O)S/C(=C\c2ccc(N3CCOCC3)cc2C)C1=O	2µM*	5.36µM*	2.24µM*	3.9%	?	?
CN(C(=O)c1ccc(S(=O)(=O)N2CCCCC2)cc1)C1CCS(=O)(=O)C1 (stereo not given)	-1.7%	3.4%	1.9%	·	11.2%	-6.1%
O=C(Nc1ccc(Cl)c(S(=O)(=O)N2CCOCC2)c1)c1ccc2c(c1)OCO2	·	·	·	·	6.51µM*	-12.4%
Cc1c(OCc2nn[nH]n2)ccc2c3c(c(=O)oc12)CCCC3	-4.2%	21.3µM*	-9.6%	6.4%	-9.3%	-2.6%
Cc1ccc(C)c(OCCCCn2cnc3ccccc3c2=O)c1	-1.2%	-12.0%	-3.2%	·	?	-5.4%
O=C(CNc1ccc(F)cc1)c1ccccc1	2.9%	15.1µM*	0.4%	19.5%	?	?
COc1ccc(-c2c(C)nc3c(-c4ccccn4)cnn3c2N)cc1	0.316µM*	0.536µM*	0.316µM*	·	?	1.16µM*
Oc1oc(-c2ccccc2Br)nc1C=Nc1ccc(Br)cn1	0.9%	-18.4%	2.6%	-11.2%	1.6%	5.6%
